Biological target: Nonstructural protein 3 (Zika virus) (UniProt A0A024AXB9)
Conditions: PRVABC59, Concentration 10.0 uM

Chain of Nonstructural protein 3 (Zika virus) (A0A024AXB9 as listed by the source): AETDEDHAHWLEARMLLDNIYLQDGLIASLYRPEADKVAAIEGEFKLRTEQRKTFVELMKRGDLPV

N[C@H]1Cc2ccc(NC(=O)c3cc(Cl)cc4[nH]ncc34)cc2C1
pKD (Immobilization level 3900.0 pg/mm2, Rmax 32.0 pg/mm2, ka 340293.713 M-1s-1, kd 0.278 1/s): 6.09 | pKD (Immobilization level 4900.0 pg/mm2, Rmax 50.0 pg/mm2, ka 211944.111 M-1s-1, kd 0.288 1/s): 5.87 | pKD (Immobilization level 5500.0 pg/mm2, Rmax 52.0 pg/mm2, ka 230237.04 M-1s-1, kd 0.293 1/s): 5.9 | pKD (Immobilization level 10000.0 pg/mm2, Rmax 43.0 pg/mm2, ka 451655.452 M-1s-1, kd 0.518 1/s): 5.94 | pKD (Immobilization level 12000.0 pg/mm2, Rmax 66.0 pg/mm2, ka 170946.752 M-1s-1, kd 0.316 1/s): 5.73 | pKD (Immobilization level 13000.0 pg/mm2, Rmax 60.0 pg/mm2, ka 295502.849 M-1s-1, kd 0.406 1/s): 5.86

Cc1ncc(Br)cc1C(=O)Nc1ccc2c(c1)CNC2
pKD (Immobilization level 3900.0 pg/mm2, Rmax 35.0 pg/mm2, ka 305396.759 M-1s-1, kd 1.511 1/s): 5.3 | pKD (Immobilization level 4900.0 pg/mm2, Rmax 50.0 pg/mm2, ka 284203.309 M-1s-1, kd 1.434 1/s): 5.3 | pKD (Immobilization level 5500.0 pg/mm2, Rmax 66.0 pg/mm2, ka 223031.106 M-1s-1, kd 1.457 1/s): 5.18 | pKD (Immobilization level 12000.0 pg/mm2, Rmax 11.0 pg/mm2, ka 147874.405 M-1s-1, kd 1.474 1/s): 5 | pKD (Immobilization level 13000.0 pg/mm2, ka 192202.373 M-1s-1, kd 1.118 1/s): 5.24

CNCc1ccc(NC(=O)c2cc(Cl)cc3[nH]ncc23)cc1
pKD (Immobilization level 3900.0 pg/mm2, Rmax 37.0 pg/mm2, ka 226628.924 M-1s-1, kd 2.375 1/s): 4.98 | pKD (Immobilization level 4900.0 pg/mm2, Rmax 68.0 pg/mm2, ka 224620.672 M-1s-1, kd 2.867 1/s): 4.89 | pKD (Immobilization level 5500.0 pg/mm2, Rmax 65.0 pg/mm2, ka 234270.717 M-1s-1, kd 2.589 1/s): 4.96 | pKD (Immobilization level 10000.0 pg/mm2, Rmax 32.0 pg/mm2, ka 593939.753 M-1s-1, kd 4.324 1/s): 5.14 | pKD (Immobilization level 12000.0 pg/mm2, Rmax 64.0 pg/mm2, ka 470578.84 M-1s-1, kd 3.187 1/s): 5.17 | pKD (Immobilization level 13000.0 pg/mm2, Rmax 38.0 pg/mm2, ka 481481.04 M-1s-1, kd 3.216 1/s): 5.17

O=C(Nc1ccc2c(c1)CNC2)c1cc(Br)cc2[nH]ncc12
pKD (Immobilization level 3900.0 pg/mm2, Rmax 38.0 pg/mm2, ka 289981.015 M-1s-1, kd 0.089 1/s): 6.51 | pKD (Immobilization level 4900.0 pg/mm2, Rmax 58.0 pg/mm2, ka 168121.167 M-1s-1, kd 0.102 1/s): 6.21 | pKD (Immobilization level 5500.0 pg/mm2, Rmax 62.0 pg/mm2, ka 169991.939 M-1s-1, kd 0.118 1/s): 6.16 | pKD (Immobilization level 10000.0 pg/mm2, Rmax 73.0 pg/mm2, ka 76775.421 M-1s-1, kd 0.125 1/s): 5.79 | pKD (Immobilization level 12000.0 pg/mm2, Rmax 147.0 pg/mm2, ka 18302.495 M-1s-1, kd 0.037 1/s): 5.69 | pKD (Immobilization level 13000.0 pg/mm2, Rmax 120.0 pg/mm2, ka 46201.966 M-1s-1, kd 0.079 1/s): 5.76

NCc1ccc(NC(=O)c2cc(Cl)cc3[nH]ncc23)cc1
pKD (Immobilization level 3900.0 pg/mm2, Rmax 39.0 pg/mm2, ka 344993.29 M-1s-1, kd 2.713 1/s): 5.11 | pKD (Immobilization level 4900.0 pg/mm2, Rmax 52.0 pg/mm2, ka 210233.557 M-1s-1, kd 2.157 1/s): 4.99 | pKD (Immobilization level 5500.0 pg/mm2, Rmax 46.0 pg/mm2, ka 296422.165 M-1s-1, kd 2.251 1/s): 5.12 | pKD (Immobilization level 10000.0 pg/mm2, Rmax 40.0 pg/mm2, ka 241734.917 M-1s-1, kd 1.766 1/s): 5.14 | pKD (Immobilization level 12000.0 pg/mm2, Rmax 57.0 pg/mm2, ka 217368.509 M-1s-1, kd 1.551 1/s): 5.15 | pKD (Immobilization level 13000.0 pg/mm2, Rmax 45.0 pg/mm2, ka 247269.193 M-1s-1, kd 1.32 1/s): 5.27

CC(=O)Nc1cc(Br)cc(C(=O)Nc2ccc3c(c2)CNC3)c1
pKD (Immobilization level 3900.0 pg/mm2, Rmax 40.0 pg/mm2, ka 607998.487 M-1s-1, kd 0.155 1/s): 6.59 | pKD (Immobilization level 4900.0 pg/mm2, Rmax 52.0 pg/mm2, ka 391367.264 M-1s-1, kd 0.17 1/s): 6.36 | pKD (Immobilization level 5500.0 pg/mm2, Rmax 55.0 pg/mm2, ka 425641.507 M-1s-1, kd 0.187 1/s): 6.36 | pKD (Immobilization level 10000.0 pg/mm2, Rmax 42.0 pg/mm2, ka 618288.109 M-1s-1, kd 0.171 1/s): 6.56 | pKD (Immobilization level 12000.0 pg/mm2, Rmax 74.0 pg/mm2, ka 318554.659 M-1s-1, kd 0.182 1/s): 6.24 | pKD (Immobilization level 13000.0 pg/mm2, Rmax 61.0 pg/mm2, ka 520517.585 M-1s-1, kd 0.161 1/s): 6.51

C[C@@H](N)c1ccc(NC(=O)c2cc(Cl)cc3[nH]ncc23)cc1
pKD (Immobilization level 3900.0 pg/mm2, Rmax 41.0 pg/mm2, ka 249513.67 M-1s-1, kd 1.946 1/s): 5.11 | pKD (Immobilization level 4900.0 pg/mm2, Rmax 50.0 pg/mm2, ka 225007.554 M-1s-1, kd 1.686 1/s): 5.12 | pKD (Immobilization level 5500.0 pg/mm2, Rmax 61.0 pg/mm2, ka 227099.936 M-1s-1, kd 1.979 1/s): 5.06 | pKD (Immobilization level 10000.0 pg/mm2, Rmax 53.0 pg/mm2, ka 348896.97 M-1s-1, kd 2.109 1/s): 5.22 | pKD (Immobilization level 12000.0 pg/mm2, Rmax 62.0 pg/mm2, ka 212895.642 M-1s-1, kd 1.524 1/s): 5.14 | pKD (Immobilization level 13000.0 pg/mm2, Rmax 66.0 pg/mm2, ka 290082.005 M-1s-1, kd 1.572 1/s): 5.27

COCCCN1Cc2ccc(NC(=O)c3cc(Cl)cc4[nH]ncc34)cc2C1
pKD (Immobilization level 3900.0 pg/mm2, Rmax 42.0 pg/mm2, ka 388632.967 M-1s-1, kd 5.459 1/s): 4.85 | pKD (Immobilization level 4900.0 pg/mm2, Rmax 39.0 pg/mm2, ka 367718.358 M-1s-1, kd 4.612 1/s): 4.9 | pKD (Immobilization level 5500.0 pg/mm2, Rmax 38.0 pg/mm2, ka 400996.136 M-1s-1, kd 4.84 1/s): 4.92 | pKD (Immobilization level 10000.0 pg/mm2, Rmax 39.0 pg/mm2, ka 289414.732 M-1s-1, kd 5.077 1/s): 4.76 | pKD (Immobilization level 12000.0 pg/mm2, Rmax 59.0 pg/mm2, ka 250455.768 M-1s-1, kd 3.882 1/s): 4.81 | pKD (Immobilization level 13000.0 pg/mm2, Rmax 33.0 pg/mm2, ka 234107.52 M-1s-1, kd 2.737 1/s): 4.93

CNC(=O)[C@H](Nc1ccc2c(c1)CNC2)c1cc(Cl)cc2[nH]ncc12
pKD (Immobilization level 3900.0 pg/mm2, Rmax 42.0 pg/mm2, ka 444409.109 M-1s-1, kd 0.101 1/s): 6.65 | pKD (Immobilization level 4900.0 pg/mm2, Rmax 59.0 pg/mm2, ka 262811.946 M-1s-1, kd 0.117 1/s): 6.35 | pKD (Immobilization level 5500.0 pg/mm2, Rmax 61.0 pg/mm2, ka 294175.896 M-1s-1, kd 0.112 1/s): 6.42 | pKD (Immobilization level 10000.0 pg/mm2, Rmax 56.0 pg/mm2, ka 424251.343 M-1s-1, kd 0.126 1/s): 6.53 | pKD (Immobilization level 12000.0 pg/mm2, Rmax 69.0 pg/mm2, ka 214381.257 M-1s-1, kd 0.135 1/s): 6.2 | pKD (Immobilization level 13000.0 pg/mm2, Rmax 81.0 pg/mm2, ka 342437.146 M-1s-1, kd 0.116 1/s): 6.47

Source: ChEMBL document CHEMBL5598561, “ASAP - In vitro binding kinetics” (2024)
